High-throughput results: PubChem, The Scripps Research Institute Molecular Screening Center
MBD2 inh – inhibitors of MBD2 binding to methylated DNA, primary screen, biochemical, TR-FRET, DNA-binding domain, human; MBD2 binding to methylated oligonucleotide; inhibition, % at 4.4 µM; hit rate 0.31% among 370,000; AID 686964, 2013; in the data active means inhibition above about 13%
UHRF1 binding – UHRF1 methylated DNA binding inhibitors, primary screen, counter-screen for MBD2 inhibitor project, biochemical, TR-FRET, human UHRF1, single concentration; E3 ubiquitin-protein ligase UHRF1 (Homo sapiens), Q96T88; UHRF1 binding to methylated oligo; inhibition, % at 4.4 µM; hit rate 0.75% among 370,000; AID 687016, 2013; in the data active means inhibition above about 21%;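 further: UHRF1 SRA domain binding a hemimethylated CpG hairpin DNA probe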
Target sequence (Q96T88 whole entry, looked up, the tested form may be a part): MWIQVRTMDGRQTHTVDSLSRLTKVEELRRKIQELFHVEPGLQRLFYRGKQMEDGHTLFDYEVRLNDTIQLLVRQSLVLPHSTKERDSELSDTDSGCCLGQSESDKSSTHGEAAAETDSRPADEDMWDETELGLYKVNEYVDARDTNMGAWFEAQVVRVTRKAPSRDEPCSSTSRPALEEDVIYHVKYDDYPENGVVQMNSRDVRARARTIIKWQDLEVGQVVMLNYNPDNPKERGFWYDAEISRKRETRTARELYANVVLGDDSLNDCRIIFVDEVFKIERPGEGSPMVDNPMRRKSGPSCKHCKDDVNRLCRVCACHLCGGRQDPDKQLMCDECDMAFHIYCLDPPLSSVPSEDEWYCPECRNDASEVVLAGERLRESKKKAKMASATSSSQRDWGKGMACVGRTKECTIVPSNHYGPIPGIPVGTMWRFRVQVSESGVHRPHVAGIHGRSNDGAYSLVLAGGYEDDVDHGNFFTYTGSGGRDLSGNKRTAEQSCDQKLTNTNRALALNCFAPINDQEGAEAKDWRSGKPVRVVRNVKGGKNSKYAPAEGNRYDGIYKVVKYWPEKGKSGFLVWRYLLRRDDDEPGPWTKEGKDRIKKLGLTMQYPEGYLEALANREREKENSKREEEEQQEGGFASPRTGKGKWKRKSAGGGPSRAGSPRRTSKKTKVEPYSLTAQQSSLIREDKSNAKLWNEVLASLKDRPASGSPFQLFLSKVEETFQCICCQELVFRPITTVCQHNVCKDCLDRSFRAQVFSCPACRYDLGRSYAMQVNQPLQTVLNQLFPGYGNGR
PLC-beta3 inh – human PLC-beta3 inhibitors, primary screen, biochemical, fluorescence | inhibition, % at 12.2 µM | 1-phosphatidylinositol 4,5-bisphosphate phosphodiesterase beta-3 (Homo sapiens), Q01970 | Purified PLC-beta3, fluorogenic substrate | hit rate 0.18% among 370,000
PLC-gamma1 inh – PLC-gamma1 enzyme inhibitors, primary screen, biochemical, fluorescence, purified enzyme | 1-phosphatidylinositol 4,5-bisphosphate phosphodiesterase gamma-1 (Homo sapiens), P19174 | fluorogenic substrate | inhibition, % at 12.2 µM | hit rate 0.84% among 370,000; in the data active means inhibition above about 9.5%
LEDGF integ inh – blockers of LEDGF/p75-dependent integrase strand transfer – biochemical, TR-FRET, high throughput, primary screen; TR-FRET IN-LEDGF/p75 DNA integration, Eu/Cy5; inhibition, % at 3.7 µM; AID 743269, 2014; hit rate 0.64% among 370,000; HIV-1 integrase (with human LEDGF/p75);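 active means inhibition above the screen-wide mean plus 3 SD, cut at about 13% in these data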;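 further: signal is the Cy5 over europium emission ratio at 671 and 618 nm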
PLCgamma1 ctr – PLC-gamma1 enzyme inhibitors, counter-screen for PLC-beta3 inhibitor project, biochemical, fluorescence | shares compounds with PLC-gamma1 inh | purified PLC-gamma1, fluorogenic substrate | inhibition, % at 12.3 µM | hit rate 3.1% among 3,300; in the data active means inhibition above about 9.5%
PLCbeta3 conf – PLC-beta3 inhibitor confirmation, biochemical, fluorescence, purified enzyme | shares compounds with PLC-gamma1 inh | fluorogenic substrate fluorescence | inhibition, % at 12.3 µM | hit rate 1% among 3,300
Each line names hits and unclear results; the compound was inactive in the other large screens (follow-up assays come after a bar, where shown). The list is not random: actives were taken first. Their share in the collection is about 2.4%. Unless noted, no stated cut-off is given here; in the data, active means inhibition above about 11%; inactive means the rest.

COc1ccc(OC)c(NC(=O)COC(=O)C2CCCCC2)c1	PLC-beta3 inh 12, PLC-gamma1 inh 10 | PLCgamma1 ctr inactive | PLCbeta3 conf inactive
O=[N+]([O-])c1cccc2ccc(/C=C/c3cccc(Br)c3)nc12	PLC-beta3 inh 11 | PLCgamma1 ctr inactive | PLCbeta3 conf inactive
CC[C@]12c3[nH]c4ccc(Cl)cc4c3CCN1C(=O)[C@@H](CC(=O)NCc1cccc(C(F)(F)F)c1)C[C@@H]2C(=O)N1CCN(C(=O)c2ccco2)CC1	none
CC(=O)c1ccc(NC(=O)NC2CCCCN(Cc3cccc(Cl)c3)C2=O)cc1 (stereo not drawn)	PLC-gamma1 inh 11 | PLCgamma1 ctr inactive | PLCbeta3 conf inactive
c1ccc(N2CCN(c3ncnc4scc(-c5cccs5)c34)CC2)cc1	PLC-gamma1 inh 11 | PLCgamma1 ctr inactive | PLCbeta3 conf inactive
Cc1ccc(SC2=C(Sc3ccc(C)cc3)C(=O)c3ccccc3C2=O)cc1	none
CCOc1ccc(NC(=O)C2CCN(S(=O)(=O)c3cccnc3)CC2)cc1	PLC-gamma1 inh 12.3 | PLCgamma1 ctr inactive | PLCbeta3 conf inactive
NS(=O)(=O)c1cccc(NC(=O)c2cc3ccccc3o2)c1	PLC-gamma1 inh 11.5 | PLCgamma1 ctr inactive | PLCbeta3 conf inactive
CCOC(=O)C1(CCOc2ccccc2)CCN(Cc2cc(OC)c(O)c(OC)c2)CC1	none
COC(=O)[C@]12CCCCC=C1N(Cc1ccc(OC)cc1)C(=O)[C@@H]2CC(=O)NCC12CC3CC(CC(C3)C1)C2	none
COc1ccc(NC(=O)CCc2nnc3ccc(NCc4ccco4)nn23)cc1	none
CCCCCNC(=O)[C@@H]1CSC2c3ccccc3C(=O)N21 (stereo partly drawn)	PLC-gamma1 inh 13 | PLCgamma1 ctr inactive | PLCbeta3 conf inactive
CCOc1ccc(CCNC(=O)C2CCCN(S(C)(=O)=O)C2)cc1OCC (stereo not drawn)	PLC-beta3 inh 13 | PLCgamma1 ctr inactive | PLCbeta3 conf inactive
COC(=O)[C@]12C[C@H](CC(=O)NCC34CC5CC(CC(C5)C3)C4)C(=O)N(Cc3ccco3)C1=C[C@H](C1CCCC1)O[C@@H]2C	none
CCC(C)N1CC23C=CC(O2)C(C(=O)OCc2ccccc2)C3C1=O (stereo not drawn)	PLC-beta3 inh 14 | PLCgamma1 ctr inactive | PLCbeta3 conf inactive
COCCNC(=O)C1(C)CCCN(C(=O)c2ccc(C(F)(F)F)cc2)C1 (stereo not drawn)	none
O=C(CCn1nnc(-c2cccs2)n1)N1CCOCC1	none
O=C(c1nnsc1S(=O)(=O)c1ccc(Cl)cc1)N1CCOCC1	PLC-gamma1 inh 18 | PLCgamma1 ctr inactive | PLCbeta3 conf inactive
CCOC(=O)[C@@]12CN(C(=O)OC(C)(C)C)CC=C1N(Cc1ccc(OC)cc1)C(=O)[C@H]2CC(=O)NCCCOC	none
O=C(OCc1cn(Cc2ccc(C(F)(F)F)cc2)nn1)N1CCCC1	none
CCOC(=O)N[C@H](C(=O)N1CCC[C@H]1C(=O)NCCc1ccccc1Cl)C1CCCCC1	none
C[C@H]1C2CC(OC(=O)Nc3cccc(Cl)c3)C(C2)[C@H]2CCCCN21 (stereo partly drawn)	none
O=C(CN(c1ccccc1Cl)S(=O)(=O)c1ccccc1)NC1CC2CCC1C2 (stereo not drawn)	PLC-beta3 inh 14 | PLCgamma1 ctr inactive | PLCbeta3 conf inactive
CC1Cc2nc(SCC(=O)NCC3CCCO3)n(Cc3ccccc3)c(=O)c2S1 (stereo not drawn)	PLC-gamma1 inh 9.6 | PLCgamma1 ctr inactive | PLCbeta3 conf inactive
COc1cc(OC)cc(C(=O)NC2CCN(Cc3nnnn3Cc3cccs3)CC2)c1	PLC-gamma1 inh 12 | PLCgamma1 ctr inactive | PLCbeta3 conf inactive
Cc1cc(C)n(-c2nc3ccccc3c(=O)n2OC2CCCCC2)n1	PLC-beta3 inh 15 | PLCgamma1 ctr inactive | PLCbeta3 conf inactive
CCOc1ccc(NC(=O)COC(=O)c2cc(S(=O)(=O)N3CCCC3)ccc2C)cc1	none
